Screening data: PubChem BioAssay, National Center for Advancing Translational Sciences (NCATS)
Most compounds without a hit are left out; they make up all but 0.95% or so of the library.
RE007 growth inh – less growth of the S. pombe RE007 Vpr strain; S. pombe RE007 Vpr strain, BacTiter-Glo ATP luminescence, 24 h; Potency, µM (titrated, usually from 92.2 µM), hits mostly inhibitors; actives 0.21% (n = 360,000); AID 651644; active = well fitted falling curve with a large enough effect; inconclusive = small, poorly fitted or top-dose-only effect; inactive = no such curve, though single readings can be large or run the other way; note: nearly all actives have a fitted effect of over 50% in size
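Fission yeast RE007 carrying one integrated HIV-1 vpr copy, seeded at OD 0.01 in PMG+AL medium with 23 nL pinned compound. Grown 24 h at 30 degrees; viability read by BacTiter-Glo luminescence after 5 min.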
LmPK inh – LmPK (Leishmania mexicana) enzyme inhibition; Q27686; purified LmPK, Kinase-Glo ATP luminescence, 1 h; Potency, µM (series often up to 57.5 µM), usual class: inhibitors; actives 0.37% (n = 290,000)
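Pyruvate kinase activity monitored as ATP production (luciferase luminescence). Conditions: 0.1 nM enzyme, 0.5 mM PEP, 0.1 mM ADP, 1 h, RT; normalized against uninhibited and no-enzyme wells.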
Tb PYK inh – T. brucei pyruvate kinase inhibition | actives 0.12% (n = 410,000) | AID 624173 | TbPYK enzyme, Kinase-Glo Plus ATP luminescence, 45 min | Potency, µM (highest dose often 76.8 µM), actives largely listed as inhibitors | Q57TT1; note: nearly all actives have a fitted effect of over 50% in size
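T. brucei PYK with substrate was exposed to pin-transferred compounds across a concentration series, then started with 130 uM ADP (final). After 45 min at room temperature, Kinase-Glo Plus luminescence was read, normalized and curve-fitted.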
FBPA Giardia inh – inhibitors of Giardia lamblia fructose-1,6-bisphosphate aldolase | A8B2U2 | purified Giardia FBPA | Potency, µM (top dose mostly 59.6 µM), actives largely listed as inhibitors | actives 0.71% (n = 290,000) | AID 2451; note: nearly all actives have a fitted effect of over 55% in size
Target sequence (A8B2U2 whole entry, looked up): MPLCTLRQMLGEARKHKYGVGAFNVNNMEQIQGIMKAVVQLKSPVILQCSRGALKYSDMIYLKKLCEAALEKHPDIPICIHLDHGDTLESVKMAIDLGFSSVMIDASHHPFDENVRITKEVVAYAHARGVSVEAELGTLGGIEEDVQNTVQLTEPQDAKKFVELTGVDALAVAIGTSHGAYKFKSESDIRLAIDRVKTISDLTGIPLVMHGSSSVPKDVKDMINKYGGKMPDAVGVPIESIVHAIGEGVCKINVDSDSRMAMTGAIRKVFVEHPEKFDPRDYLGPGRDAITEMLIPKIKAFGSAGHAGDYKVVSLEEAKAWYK
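40 nM FBPA preincubated 10 min at RT with compound (up to 57.5 uM final), then substrate plus GAPDH/TPI/NAD/arsenate coupling and diaphorase/resazurin added. Fluorescence read after 20 min at RT, 525/598 nm.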
Large screens that a line does not name were inactive. Unless noted, calls come from the whole dose curve; as a rule, active = well fitted curve in the direction sought with a large enough effect; inconclusive = small, poorly fitted or top-dose-only effect, or another doubt; inactive = no such curve, though single readings can be large; an effect the other way counts as inactive or inconclusive.

COc1cc(NC(=O)c2ccccc2-n2cnnn2)cc(OC)c1	none (no result: LmPK inh, FBPA Giardia inh)
COc1cc(-c2coc3cc(OC)c(OC)c(OC)c3c2=O)cc(OC)c1OC	none (no result: RE007 growth inh, LmPK inh, Tb PYK inh)
CC1(C)CCC2=C(O1)c1ccccc1C(=O)C2=O	FBPA Giardia inh 1.6µM (no result: RE007 growth inh, LmPK inh, Tb PYK inh)
COc1ccc(/C=N/NC(=O)c2nn(-c3ccc(Cl)cc3)c(=O)c3c(N)scc23)cc1	FBPA Giardia inh inconclusive
COc1ccc(-c2n[nH]c(=S)n2-c2ccc3c(c2)OCCO3)cc1	LmPK inh inconclusive, Tb PYK inh inconclusive
CCCCCCCCCCCCCCCCCCNC(=O)OC1CCN(C(=O)OC[C@H](COC(=O)N(Cc2cccc[n+]2CC)C(=O)c2ccccc2OC)OC)CC1	none (no result: RE007 growth inh, LmPK inh, FBPA Giardia inh)
S=C(Nc1ccc(Cl)cc1)Nc1cccc2cnccc12	FBPA Giardia inh 1.6µM
O=C(N/N=C1\CCc2ccccc21)c1ccccc1O	LmPK inh 13µM
COC(=O)c1ccc(-c2noc(CN(C)CCC3CCCCO3)n2)cc1 (stereo unspecified)	FBPA Giardia inh 18µM
CC(=O)N1N=C(c2cccc([N+](=O)[O-])c2)OC1c1ccc(Br)cc1 (stereo unspecified)	none
Nc1ccc(N2CCOCC2)c2nonc12	FBPA Giardia inh 2.8µM
Cc1ccc(N=c2ssnc2Cl)cc1	Tb PYK inh 28µM, FBPA Giardia inh inconclusive
CCS(=O)(=O)c1ccccc1C(=O)N(Cc1cccnc1)c1nc2cc(C)c(C)cc2s1	none (no result: RE007 growth inh, LmPK inh, FBPA Giardia inh)
Cc1ccc2c(c1C)-c1c(ccc(C)c1C)C(=O)C2=O	RE007 growth inh 45µM (no result: LmPK inh, FBPA Giardia inh)
COc1ccc(/C=N/NC(=O)c2nn(-c3ccccc3)c(=O)c3c(N)scc23)cc1	FBPA Giardia inh 2.5µM
Cc1sc2nc(CN3CCN(c4ccc(O)cc4)CC3)[nH]c(=O)c2c1C	LmPK inh 14µM, FBPA Giardia inh inconclusive
Cc1cc(C)nc(NS(=O)(=O)c2ccc(Br)s2)c1	FBPA Giardia inh inconclusive
CO[C@]1(NC(=O)Cc2cccs2)C(=O)N2C(C(=O)O)=CC(COC(N)=O)S[C@H]21 (stereo partly specified)	none (no result: RE007 growth inh, LmPK inh, FBPA Giardia inh)
O=C(O)c1ccccc1NS(=O)(=O)c1cccc(C(F)(F)F)c1	FBPA Giardia inh inconclusive
Nc1cc(C2CCCC2)nn1-c1ccccc1	LmPK inh 14µM
O=C(Oc1cccnc1)c1ccc(Cl)c(Cl)c1	RE007 growth inh 32µM
CCCCCc1cc(O)c2c(c1)OC(C)(C)c1ccc(C)cc1-2	none (no result: RE007 growth inh, LmPK inh, FBPA Giardia inh)
O=C(Nc1ccc(F)cc1)Nc1ccc(N2CCOCC2)c2nonc12	none
CO[C@H]1COC(=O)C/C=C\[C@H](C)[C@H](OC)COC(=O)[C@@H](C)COC(=O)C/C=C\[C@@H]1C	none (no result: RE007 growth inh, LmPK inh, Tb PYK inh)
O=C1c2ccccc2C(=O)C1c1ccc2ccccc2n1	LmPK inh 14µM
COc1cc(OC)cc(-c2nc3ccccc3c(=O)o2)c1	none
COc1ccc(C)cc1-n1c(-c2ccncc2)n[nH]c1=S	LmPK inh 10µM, Tb PYK inh 14µM
OCCN1CCN(C(=S)c2ccc(Cl)c(Cl)c2)CC1	Tb PYK inh inconclusive, FBPA Giardia inh 13µM
CSC1=NSC2=NC(=O)/C(=C/c3coc4ccc(O)cc4c3=O)C(=N)N12	none
O=S(=O)(Nc1cccc2cccnc12)c1ccccc1O	FBPA Giardia inh 20µM (no result: RE007 growth inh, LmPK inh, Tb PYK inh)
COc1ccc(-c2nc3ccccc3c(=O)o2)cc1	RE007 growth inh inconclusive, LmPK inh 18µM
O=C(c1ccccc1Cl)N(C(=O)c1ccccc1Cl)c1nccc(-c2cccs2)n1	FBPA Giardia inh 7.9µM
O=C(CSc1cccc2cccnc12)N1CCCC1	RE007 growth inh 45µM, Tb PYK inh inconclusive
COc1cc(-n2c(-c3ccccc3)n[nH]c2=S)c(OC)cc1Cl	Tb PYK inh 3.5µM
O=c1/c(=C\c2cc([N+](=O)[O-])cc([N+](=O)[O-])c2O)sc2nc3ccccc3n12	Tb PYK inh 28µM, FBPA Giardia inh 16µM
CCN(CC)c1ccc(/C=C2\CCC(/C=C(\C#N)C(=O)Nc3ccccc3F)=C2N2CCOCC2)cc1	LmPK inh 11µM
S=c1[nH]nc(-c2ccc(Br)cc2)n1-c1ccc2c(c1)OCCO2	LmPK inh inconclusive, Tb PYK inh inconclusive
CC(=O)O[C@]1(C(=O)CO)[C@@H](C)C[C@H]2[C@@H]3CCC4=CC(=O)C=C[C@]4(C)[C@@]3(F)[C@@H](O)C[C@]21C	none (no result: RE007 growth inh, LmPK inh, FBPA Giardia inh)
CCCc1cc(C(=O)Nc2cccnc2)no1	LmPK inh 11µM
COc1cccc(/C=C2/CCC(CN(C)C)C2=O)c1 (stereo unspecified)	RE007 growth inh 8.9µM (no result: LmPK inh, FBPA Giardia inh)
CCS(=O)(=O)n1nc(-c2ccco2)nc1SC	Tb PYK inh inconclusive, FBPA Giardia inh 28µM
O=S(=O)(Nc1ccccc1O)c1cccc2cccnc12	none
CCCOc1ccc(N2C(=O)CC(N3CCC(O)(c4cccc(C(F)(F)F)c4)CC3)C2=O)cc1 (stereo unspecified)	RE007 growth inh 32µM
COc1cc(OC)cc(-c2n[nH]c(=S)n2-c2ccc3c(c2)OCCO3)c1	Tb PYK inh 2.5µM
Cc1[nH]n(-c2ccc([N+](=O)[O-])cc2)c(=O)c1C=NCCN1CCN(C(=O)C(C)C)CC1	RE007 growth inh inconclusive, LmPK inh 14µM
CCN(CC)CCC(=O)N1c2ccccc2Sc2ccc(C(F)(F)F)cc21	none (no result: RE007 growth inh, LmPK inh, FBPA Giardia inh)
CC(=O)OCC(NC(=O)C(C)NC(=O)OC(C)(C)C)C1OC(n2cc(C)c(=O)[nH]c2=O)C(OC(C)=O)C1OC(C)=O (stereo unspecified)	none (no result: RE007 growth inh, LmPK inh, Tb PYK inh)
O=C(O)c1ccccc1NS(=O)(=O)c1cccc(-n2sc3ccccc3c2=O)c1	Tb PYK inh 5µM, FBPA Giardia inh inconclusive
COc1cc(OC)cc(-c2n[nH]c(=S)n2-c2cc(OC)ccc2OC)c1	LmPK inh 3.5µM, Tb PYK inh inconclusive
CC(C)c1cnc2c(c1SCC(=O)O)c(=O)n(C)c(=O)n2C	none (no result: RE007 growth inh, LmPK inh, FBPA Giardia inh)
CCOC(=O)N/N=C1/C[C@@H](O)[C@@H](O)[C@@H]2[C@@H]3C(=O)N([C@@H](C)c4ccccc4)C(=O)[C@H]3CC[C@H]12	none (no result: RE007 growth inh, LmPK inh, Tb PYK inh)
O=c1n(-c2ccccc2)c(=O)n2n1CC[C@H]1/C(=N\OC[C@@H](O)COCc3ccco3)[C@H]3O[C@@H]3[C@@H](O)[C@@H]12	none (no result: RE007 growth inh, LmPK inh, Tb PYK inh)
O=c1c(O)c(-c2ccc(O)c(O)c2)oc2c(O)c(O)cc(O)c12	FBPA Giardia inh 7.1µM (no result: RE007 growth inh, LmPK inh, Tb PYK inh)
CC(=O)N1N=C(c2ccccc2)OC1c1ccc([N+](=O)[O-])s1 (stereo unspecified)	RE007 growth inh 35µM, FBPA Giardia inh inconclusive
Cc1[nH]c(=O)c(C#N)c2c1CCCC2	none
NC(N)=NCCCC(N)C(=O)O (stereo unspecified)	none (no result: RE007 growth inh, LmPK inh, FBPA Giardia inh)
COc1ccc(NC(=S)Nc2cccc3cnccc23)cc1	FBPA Giardia inh inconclusive
COc1ccc(-c2cn3nc4c(nc3n2)CCCC4)cc1	LmPK inh 16µM
Cn1nnnc1SCCCNCc1ccccc1OCc1ccc(Cl)cc1	none (no result: RE007 growth inh, LmPK inh, FBPA Giardia inh)
Cc1[nH]c(=S)c(C#N)c2c1CCCC2	Tb PYK inh 3.5µM
COc1cc(NC(=S)N2CCN(CCO)CC2)c(OC)cc1Cl	none
